The sample as a whole holds a higher share of hits than the screen did.
HT1080 IDH1KD tx – kills HT-1080 cells with IDH1 knockdown; HT-1080 IDH1 knockdown viability, ATP luminescence, 48 h; Potency, µM (titrated, usually from 46.1 µM), without a hit: top-dose activity, negative = toxicity, actives largely listed as cytotoxic; hit rate 2% among 360,000;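 note: potency is the fitted concentration of half-maximal effect; 0% = DMSO wells and -100% = cell-free medium wells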
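Knockdown cells (IDH1KD HT-1080) received compounds 2 h after plating at 750 cells/well and were kept 48 h at 37 °C in 5% FBS RPMI. A CellTiter-Glo luminescence read gave % activity for curve fitting.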
HT1080NT lethal – kills 2HG-producing HT-1080-NT fibrosarcoma cells; HT-1080-NT fibrosarcoma viability, CellTiter-Glo ATP luminescence, 48 h; hit rate 1.6% among 360,000; Potency, µM (series often up to 46.1 µM), for the others: top-dose activity, negative = less viability, actives largely listed as cytotoxic;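 note: NT is the 2HG producing partner of a matched IDH1 knockdown line; potency is the fitted concentration of half-maximal effect; 0% = DMSO-treated cells and -100% = media-only wells without cells; nearly all actives have a fitted effect of over 55% in size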
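750 cells/well, RPMI + 5% FBS; 2 h settle, compound pin-transfer, 48 h at 37 degrees C. CellTiter-Glo 10 min RT, luminescence. Normalized to DMSO and media-only wells.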
DT40 TDP1 CPT – DT40-hTDP1 cell growth loss with CPT | chicken DT40 Tdp1-/-;hTDP1 cells + 20 nM CPT, ATP luminescence, 48 h | Potency, µM (top dose mostly 46.2 µM), without a hit: at the top dose activity change, negative = growth inhibition, most hits filed as inhibitors | hit rate 12% among 420,000 | AID 686979; note: potency is the fitted concentration of half-maximal effect; nearly all actives have a fitted effect of over 55% in size
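Chicken DT40 Tdp1-/- cells stably complemented with human TDP1 were seeded at 400 cells/well in medium containing 20 nM camptothecin, exposed to pin-transferred compounds, and grown at 37 °C for at least 48 hr. Viability was read as ATP luminescence.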
12-LOX inh – blocks human arachidonate 12S-lipoxygenase. P18054. purified 12hLO, xylenol orange hydroperoxide absorbance. Potency, µM (titrated, usually from 108 µM), inactives show at the highest dose activity change, negative = inhibition, hits mostly inhibitors. hit rate 1.1% among 580,000; note: potency is the fitted concentration of half-maximal effect
Target sequence (P18054 whole entry, looked up): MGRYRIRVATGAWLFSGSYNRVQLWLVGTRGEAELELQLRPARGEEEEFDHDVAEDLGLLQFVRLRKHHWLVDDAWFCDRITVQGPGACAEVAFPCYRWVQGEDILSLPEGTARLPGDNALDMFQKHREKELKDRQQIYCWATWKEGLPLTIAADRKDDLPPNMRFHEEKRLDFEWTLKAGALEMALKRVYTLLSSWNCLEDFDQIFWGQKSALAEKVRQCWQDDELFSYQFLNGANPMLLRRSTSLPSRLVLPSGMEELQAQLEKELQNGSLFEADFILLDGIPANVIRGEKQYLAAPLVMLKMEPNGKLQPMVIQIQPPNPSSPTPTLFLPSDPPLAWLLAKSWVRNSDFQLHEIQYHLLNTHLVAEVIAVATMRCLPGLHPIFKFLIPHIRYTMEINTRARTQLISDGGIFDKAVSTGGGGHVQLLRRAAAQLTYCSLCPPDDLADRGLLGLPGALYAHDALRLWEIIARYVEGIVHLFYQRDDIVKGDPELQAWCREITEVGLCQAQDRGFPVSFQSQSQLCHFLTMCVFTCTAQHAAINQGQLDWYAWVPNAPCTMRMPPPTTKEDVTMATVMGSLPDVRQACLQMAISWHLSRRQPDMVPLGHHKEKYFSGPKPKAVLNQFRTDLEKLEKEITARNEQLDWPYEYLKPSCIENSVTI
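Purified human 12hLO at 150 nM in 25 mM Hepes, 0.01% Triton X-100, pH 7.0, preincubated 15 min at room temperature with compound. Reaction started with 40 uM arachidonic acid, 30 min at room temperature. Hydroperoxide measured by Fe-xylenol orange, 573/405 nm absorbance ratio.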
TDP1 cell noCPT – qHTS for Inhibitors of human tyrosyl-DNA phosphodiesterase 1 (TDP1): qHTS in cells in absence of CPT; DT40 Tdp1-/- hTDP1 cells, no CPT, ATP luminescence, 48 h; Potency, µM (titrated, usually from 46.2 µM), without a hit: at the highest dose activity change, negative = growth inhibition, actives largely listed as inhibitors; hit rate 15% among 420,000; note: potency is the fitted concentration of half-maximal effect; nearly all actives have a fitted effect of over 55% in size
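Chicken DT40 Tdp1-/- cells stably complemented with human TDP1 were seeded at 400 cells/well with DMSO in place of 20 nM camptothecin. After compound pinning, cells grew at least 48 hr at 37 °C; viability read by CellTiter-Glo luminescence.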
IL-1B inflam inh – inhibitors of inflammasome signaling (IL-1 beta secretion); hit rate 4.7% among 360,000; THP-1 LPS/ATP IL-1B secretion, AlphaLISA, 16 h; stronger effect = lower value; activity change, % at 57.5 µM; in the data active = activity change below about -50%; inconclusive = mostly about -30% to -49%
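THP-1 cells pretreated 1 hr with compounds (up to 57.5 uM final), then stimulated with LPS (250 ng/mL final) plus ATP (1.25 mM final); secreted IL-1B measured by AlphaLISA after 16 hr, decreased signal indicating inhibition.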
Active calls of the source: *; ? = inconclusive; · = no result given; [ ] = another dose, or the depositor's remark. Unless noted, calls come from the whole dose curve; as a rule, active = well fitted curve in the direction sought with a large enough effect; inconclusive = small, poorly fitted or top-dose-only effect, or another doubt; inactive = no such curve, though single readings can be large; an effect the other way counts as inactive or inconclusive. Unless noted, % is set by controls: 0 for no effect and ±100 for the full control effect.

SMILES	HT1080 IDH1KD tx	HT1080NT lethal	DT40 TDP1 CPT	12-LOX inh	TDP1 cell noCPT	IL-1B inflam inh
COc1ccccc1/C=C/c1nc(C#N)c(NCCCN2CCOCC2)o1	·	·	·	4%	·	·
CCOC(=O)c1cnc2c(OC)cccc2c1N1CCN(c2ccccn2)CC1	-14%	-14%	?	-9%	16µM*	-53*
Clc1ccccc1-n1ncc2c(NC3CCCC3)ncnc21	·	·	·	-11%	·	·
CCN(CC)C(=O)c1oc2ccc(S(=O)(=O)N3CCCCCC3)cc2c1C	-18%	?	?	0%	23µM*	-10
O=C(C=Cc1cccc(Cl)c1)c1ccccc1	?	?	15µM*	-9%	23µM*	?
O=C(N/N=C/C=C/c1ccccc1)C1CC1c1ccccc1 (configuration not stated)	?	-28%	18µM*	4%	12µM*	-11
Cc1ncsc1CN1CC(Oc2cccc(C(=O)N3CCOCC3)c2)C1	·	·	·	29%	·	·
CCC(=O)Oc1ccc2c(=O)c(Oc3cccc(OC)c3)c(C(F)(F)F)oc2c1	·	·	·	-6%	·	·
O=C(c1ccc(F)cc1)N1CCCC(CN2CCOCC2)CC1 (configuration not stated)	·	·	·	34%	·	·
COc1ccc(N2C(=O)CC(Sc3nnc(-c4ccccc4)o3)C2=O)cc1 (configuration not stated)	-1%	-1%	2.9µM*	-19%	2.9µM*	-29
COc1ccc(N2CCN(C(=O)CSc3ncccc3-c3nc4ccccc4[nH]3)CC2)cc1	8%	3%	18µM*	?	29µM*	7
CCOc1ccc(NC(=O)c2cccc3c2C(=O)N(Cc2cccnc2)C3)cc1	3%	1%	?	-4%	?	-82*
Cc1ccc(C)c(NC(=O)CN(C)C(=O)c2cccc(S(=O)(=O)N3CCN(Cc4ccccc4)CC3)c2)c1	?	21µM*	18µM*	0%	12µM*	-5
CCOC(=O)C1=CCC(c2cccc3ccccc23)N(S(=O)(=O)c2ccc(C)cc2)C1 (configuration not stated)	-28%	-16%	15µM*	-53%	18µM*	0
COc1ccccc1CCNC(=O)c1cc(-c2ccccn2)nc2ccccc12	6%	-1%	?	20%	?	20
Cc1nn(-c2cccc(Cl)c2)c(Cl)c1/C=N/NC(=O)c1cccs1	?	-2%	16µM*	1%	13µM*	-2
CCN(Cc1ccccc1)C(=O)c1oc2ccc(S(=O)(=O)N3CCOCC3)cc2c1C	-17%	-18%	?	3%	-26%	-53*
COc1ccc(Cl)cc1NC(=O)Nc1ccc(C(=O)N2CCCC2)cc1	?	?	?	-7%	?	-64*
Cc1ccccc1C(=O)N1CC(c2nnc(-c3ccncc3)o2)C2(CCOCC2)C1 (configuration not stated)	·	·	·	11%	·	·
COc1ccc2[nH]cc(CCNc3ccnc(-c4cccc(C#N)c4)n3)c2c1	·	·	?	-22%	?	·
CCc1ccc(NC(=O)c2ncoc2-c2cccc(OC)c2)cc1	·	·	·	-27%	·	·
Cc1ncc(CN2CCN(C(=O)c3cccn3C3CC3)CC(O)C2)[nH]1 (configuration not stated)	·	·	·	75%	·	·
CCc1ccc(NC(=O)c2ccc(CNS(=O)(=O)c3ccc4c(c3)C(C)(C)C(=O)N4C)cc2)cc1	·	·	?	-3%	4.1µM*	·
Cc1ccccc1-c1nc(CN(Cc2c(C)nn(C)c2C)C2CC2)c(C)o1	-12%	-4%	?	4%	23µM*	-76*
Cc1cc(C)n(CC(=O)Nc2cc(F)ccc2F)c(=O)c1C#N	·	·	·	-25%	·	·
SMILES	HT1080 IDH1KD tx	HT1080NT lethal	DT40 TDP1 CPT	12-LOX inh	TDP1 cell noCPT	IL-1B inflam inh
Brc1ccc(-c2ccc(/C=N/Nc3nncc(-c4ccccc4)n3)o2)cc1	14%	4%	?	0%	18µM*	-3
COc1ccccc1NC(=O)c1ccc2c(Cl)c3c(nc2c1)CCCC3	·	·	0%	-29%	-2%	·
COc1cc(-c2nnc(SCC(=O)NC(C)c3ccc4c(c3)CCCC4)o2)cc(OC)c1OC (configuration not stated)	·	·	·	16%	·	·
COc1ccc(CN(C)C(=O)c2cccc(S(=O)(=O)N3CCCc4ccccc43)c2)c(OC)c1OC	-2%	-1%	18µM*	-22%	21µM*	-13
O=C(CSc1nc(-c2cccs2)cc(C(F)(F)F)n1)Nc1cc(OCC(F)(F)C(F)F)cc([N+](=O)[O-])c1	?	?	8.2µM*	-1%	12µM*	5
COc1ccc(CCc2nc3nccc(-c4ccc(OC)cc4F)n3n2)cc1	·	·	·	14%	·	·
CCOC(=O)CN(C)Cc1cn[nH]c1-c1ccc2cc(OC)ccc2c1	-16%	-15%	16µM*	?	13µM*	-64*
COC(=O)C1=C(C)N(Cc2cccnc2)C(=O)/C1=C\c1sccc1C	-14%	-5%	-23%	-23%	-22%	-53*
O=C(Nc1ccc(Cl)cc1)C1CCCCN1S(=O)(=O)c1ccccc1 (configuration not stated)	?	?	?	?	7.3µM*	-10
O=C(Cn1nnc(-c2ccccc2)n1)Nc1cccc(S(=O)(=O)N2CCOCC2)c1	7%	7%	?	11%	12µM*	-9
COc1ccc(S(=O)(=O)N2CCC3(CC2)OCCN3S(=O)(=O)c2ccc(OC)cc2)cc1	-5%	-2%	?	-24%	?	-13
CCn1c(C)nc2cc(C(N)=O)ccc21	4%	4%	-4%	0%	0%	-17
COc1cccc(CNC(=O)C(C)n2ccc3cc(S(=O)(=O)N4CCCC4)ccc32)c1 (configuration not stated)	-13%	-5%	?	-18%	-29%	0
CCOC(=O)c1cnc(Nc2nc3ccccc3o2)nc1CSC(=S)N(CC)CC	8%	8%	0.15µM*	1%	0.15µM*	-4
COc1ccc(C(=O)NC2CCN(c3cc(-c4ccc(F)cc4)[nH]n3)C2)c(OC)c1 (configuration not stated)	·	·	·	4%	·	·
CC(C)C[C@H]1CN([C@@H](CC(C)C)CN2CCCC2CN2C(=S)NC[C@@H]2Cc2ccc(O)cc2)C(=S)N1CCc1ccccc1 (some centres not stated)	?	-30%	?	?	?	-6
CC(=O)Nc1ccc(/C(C)=N/Nc2nc(Nc3ccccc3)nc(N3CCOCC3)n2)cc1	?	?	5.2µM*	-2%	7.3µM*	-25
CSC(=S)N/N=C/c1ccc(N(C)C)cc1	20%	9%	4.6µM*	-5%	5.2µM*	6
CC(=O)c1ccc(NC(=O)CSc2cn(CC(=O)N(C(C)C)C(C)C)c3ccccc23)cc1	·	·	?	-25%	15µM*	·
